Measured values taken from PubChem BioAssay (EPA / NIEHS).
Results filed as inconclusive are left out. Calls of active or inactive are those of the source. How the source made its calls: active means hit-call score of the fitted dose curve at least 0.9, where 1 is the maximum; inconclusive means response in the unintended direction; inactive means score below 0.9.

How the values were obtained:
[1] = ATG_M_19_XSP1: Attagene TRANS-FACTORIAL Multi-Species (XSP1) HepG2 Assay for M19 Transcription Factor (Internal Marker) (AID 2283798)
Summary of the method: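 HepG2 cells transiently transfected with multiplexed GAL4-UAS reporter units, dosed 24 h with 3 nM 6-alpha-fluorotestosterone present for partial AR stimulation. Reporter mRNA measured by RT-PCR with capillary electrophoresis; gain-of-signal fitted relative to DMSO.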

[2] = ATG_M_32_XSP1: Attagene TRANS-FACTORIAL Multi-Species (XSP1) HepG2 Assay for M32 Transcription Factor (Internal Marker) (AID 2283799)
Summary of the method: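 HepG2 cells transiently transfected with multi-species TRANS reporter units, dosed 24 h with 3 nM 6-alpha-fluorotestosterone present. Internal-marker reporter mRNA quantified by RT-PCR and capillary electrophoresis; positive-direction fit versus DMSO.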

[3] = system: zebrafish Peroxisome Proliferator-activated Receptor gamma (PPARg), gene 557037; assay: ATG_zfPPARg_XSP1: Attagene TRANS-FACTORIAL Multi-Species (XSP1) HepG2 Assay for zebrafish Peroxisome Proliferator-activated Receptor gamma (PPARg) (AID 2283801)
Summary of the method: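 HepG2 cells transiently transfected with GAL4-UAS reporter units including a zebrafish PPARg–GAL4 chimera, dosed 24 h with 3 nM 6-alpha-fluorotestosterone present. Reporter mRNA quantified by RT-PCR, FAM labelling, HpaI digestion and capillary electrophoresis; induction versus DMSO.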

[4] = biological target: mouse Peroxisome Proliferator-activated Receptor gamma (PPARg), Pparg (gene 19016) (UniProt P37238); assay: ATG_mPPARg_XSP1: Attagene TRANS-FACTORIAL Multi-Species (XSP1) HepG2 Assay for mouse Peroxisome Proliferator-activated Receptor gamma (PPARg) (AID 2283802)
Summary of the method: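 HepG2 cells transiently transfected with GAL4-UAS reporter units driven by mouse PPARg–GAL4 chimera; 3 nM 6-alpha-fluorotestosterone present. After 24 h dosing, reporter mRNA quantified by RT-PCR, fluorescent labelling and capillary electrophoresis; gain of signal versus DMSO.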

[5] = biological target: Nuclear receptor subfamily 1 group I member 2 (Mus musculus) (UniProt O54915); assay: ATG_mPXR_XSP1: Attagene TRANS-FACTORIAL Multi-Species (XSP1) HepG2 Assay for mouse Pregnane X Receptor (PXR) (AID 2283803)
Summary of the method: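 Transiently transfected HepG2 cells expressing a receptor-Gal4 chimera drive a GAL4-UAS reporter; 3 nM 6-alpha-fluorotestosterone included. Reporter mRNA read 24 h post-dose by RT-PCR and capillary electrophoresis; gain of signal relative to DMSO.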

[6] = ATG_M_61_XSP1: Attagene TRANS-FACTORIAL Multi-Species (XSP1) HepG2 Assay for M61 Transcription Factor (Internal Marker) (AID 2283797)
Summary of the method: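 HepG2 cells transiently transfected with multiplexed GAL4-driven reporter units, dosed 24 h with 3 nM 6-alpha-fluorotestosterone present. Reporter mRNA quantified by RT-PCR, 6-FAM labelling, HpaI digestion and capillary electrophoresis; internal-marker background control, gain of signal versus DMSO.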

[7] = biological target: Peroxisome proliferator-activated receptor gamma (Homo sapiens) (UniProt P37231); assay: ATG_hPPARg_XSP1: Attagene TRANS-FACTORIAL Multi-Species (XSP1) HepG2 Assay for human Peroxisome Proliferator-activated Receptor gamma (PPARg) (AID 2283800)
Summary of the method: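 HepG2 cells transiently transfected with GAL4-UAS reporter units carrying chimeric NR-Gal4 proteins; 3 nM 6-alpha-fluorotestosterone present. After 24 h dosing, reporter mRNA quantified by RT-PCR and capillary electrophoresis; gain of signal relative to DMSO.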

[8] = biological target: human Thyroid hormone Receptor alpha (TRa), THRA (gene 7067) (UniProt P10827); assay: ATG_hTRa_XSP1: Attagene TRANS-FACTORIAL Multi-Species (XSP1) HepG2 Assay for human Thyroid hormone Receptor alpha (TRa) (AID 2283805)
Summary of the method: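 HepG2 cells transiently transfected with GAL4-UAS reporter units expressing chimeric NR-Gal4 proteins, dosed 24 hours with 3 nM 6-alpha-fluorotestosterone present. Reporter mRNA measured by RT-PCR and capillary electrophoresis; gain of signal fitted versus DMSO.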

[9] = biological target: frog Thyroid hormone Receptor alpha (TRa), thra-a (gene 397942) (UniProt P15204); assay: ATG_frTRa_XSP1: Attagene TRANS-FACTORIAL Multi-Species (XSP1) HepG2 Assay for frog Thyroid hormone Receptor alpha (TRa) (AID 2283804)
Summary of the method: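 HepG2 cells transiently transfected with frog TRa-GAL4 chimeric reporter units, dosed 24 hr with 3 nM 6-alpha-fluorotestosterone present; reporter mRNA quantified by RT-PCR, fluorescent labelling and capillary electrophoresis, gain of signal versus DMSO.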

[10] = system: turtle Thyroid Hormone Receptor, alpha (TRa), gene 101949057; assay: ATG_trTRa_XSP1: Attagene TRANS-FACTORIAL Multi-Species (XSP1) HepG2 Assay for turtle Thyroid Hormone Receptor, alpha (TRa) (AID 2283806)
Summary of the method: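 HepG2 cells transiently transfected with GAL4-UAS reporter units and chimeric receptor-Gal4 constructs, with 3 nM 6-alpha-fluorotestosterone present. Reporter mRNA was quantified 24 h after dosing by RT-PCR, 6-FAM labelling and capillary electrophoresis; gain of signal versus DMSO.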

Measured: AC50

Chain of Nuclear receptor subfamily 1 group I member 2 (Mus musculus) (O54915 whole entry, looked up, the tested form may be a part): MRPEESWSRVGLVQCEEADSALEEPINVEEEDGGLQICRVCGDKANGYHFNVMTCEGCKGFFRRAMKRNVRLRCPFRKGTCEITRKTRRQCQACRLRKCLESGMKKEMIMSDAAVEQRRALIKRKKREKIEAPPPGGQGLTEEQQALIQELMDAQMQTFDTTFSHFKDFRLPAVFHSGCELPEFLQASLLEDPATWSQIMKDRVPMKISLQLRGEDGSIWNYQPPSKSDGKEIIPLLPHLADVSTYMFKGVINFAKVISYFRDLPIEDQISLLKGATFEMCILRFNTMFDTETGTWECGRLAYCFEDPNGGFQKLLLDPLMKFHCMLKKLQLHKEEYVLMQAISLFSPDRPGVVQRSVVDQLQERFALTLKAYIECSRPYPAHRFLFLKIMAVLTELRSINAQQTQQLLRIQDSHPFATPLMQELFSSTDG
Chain of mouse Peroxisome Proliferator-activated Receptor gamma (PPARg), Pparg (gene 19016) (P37238 whole entry, looked up, the tested form may be a part): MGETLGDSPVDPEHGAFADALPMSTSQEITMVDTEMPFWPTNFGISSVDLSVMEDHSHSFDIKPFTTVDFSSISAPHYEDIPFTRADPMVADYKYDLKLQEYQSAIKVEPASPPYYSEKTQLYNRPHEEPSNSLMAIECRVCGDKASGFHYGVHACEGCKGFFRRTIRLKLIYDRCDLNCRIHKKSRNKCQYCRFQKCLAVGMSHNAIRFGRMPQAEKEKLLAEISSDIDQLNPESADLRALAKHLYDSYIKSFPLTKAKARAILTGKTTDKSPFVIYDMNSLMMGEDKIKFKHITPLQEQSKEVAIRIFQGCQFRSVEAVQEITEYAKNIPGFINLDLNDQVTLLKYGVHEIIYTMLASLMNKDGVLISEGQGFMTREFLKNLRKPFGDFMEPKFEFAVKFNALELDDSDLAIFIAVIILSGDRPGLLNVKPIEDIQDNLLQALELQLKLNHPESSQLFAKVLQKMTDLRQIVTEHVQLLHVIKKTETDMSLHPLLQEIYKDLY
Chain of frog Thyroid hormone Receptor alpha (TRa), thra-a (gene 397942) (P15204 whole entry, looked up, the tested form may be a part): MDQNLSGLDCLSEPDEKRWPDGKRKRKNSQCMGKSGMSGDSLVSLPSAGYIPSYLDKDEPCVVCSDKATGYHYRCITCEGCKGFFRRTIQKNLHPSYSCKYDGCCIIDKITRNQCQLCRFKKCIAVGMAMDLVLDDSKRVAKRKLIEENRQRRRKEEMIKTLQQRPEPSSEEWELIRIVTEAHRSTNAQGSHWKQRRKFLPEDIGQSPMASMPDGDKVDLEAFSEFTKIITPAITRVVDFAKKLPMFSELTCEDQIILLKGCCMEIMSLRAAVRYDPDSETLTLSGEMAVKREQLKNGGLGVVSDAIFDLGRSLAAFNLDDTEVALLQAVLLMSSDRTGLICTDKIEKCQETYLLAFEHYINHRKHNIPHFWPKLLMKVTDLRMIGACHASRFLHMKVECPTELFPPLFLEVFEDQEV
Chain of human Thyroid hormone Receptor alpha (TRa), THRA (gene 7067) (P10827 whole entry, looked up, the tested form may be a part): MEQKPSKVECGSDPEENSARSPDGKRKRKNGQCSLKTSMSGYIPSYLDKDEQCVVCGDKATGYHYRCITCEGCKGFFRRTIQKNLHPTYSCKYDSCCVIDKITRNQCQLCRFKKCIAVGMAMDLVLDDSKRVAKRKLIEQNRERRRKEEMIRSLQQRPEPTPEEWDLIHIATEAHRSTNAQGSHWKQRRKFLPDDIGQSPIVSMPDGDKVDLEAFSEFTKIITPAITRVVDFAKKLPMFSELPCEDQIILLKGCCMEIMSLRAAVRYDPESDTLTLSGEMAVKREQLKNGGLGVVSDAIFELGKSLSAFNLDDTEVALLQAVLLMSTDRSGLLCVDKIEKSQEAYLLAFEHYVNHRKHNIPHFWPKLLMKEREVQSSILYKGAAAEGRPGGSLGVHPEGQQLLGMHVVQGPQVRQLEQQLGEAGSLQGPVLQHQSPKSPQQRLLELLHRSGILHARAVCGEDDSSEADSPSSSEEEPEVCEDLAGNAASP
Chain of Peroxisome proliferator-activated receptor gamma (Homo sapiens) (P37231 whole entry, looked up, the tested form may be a part): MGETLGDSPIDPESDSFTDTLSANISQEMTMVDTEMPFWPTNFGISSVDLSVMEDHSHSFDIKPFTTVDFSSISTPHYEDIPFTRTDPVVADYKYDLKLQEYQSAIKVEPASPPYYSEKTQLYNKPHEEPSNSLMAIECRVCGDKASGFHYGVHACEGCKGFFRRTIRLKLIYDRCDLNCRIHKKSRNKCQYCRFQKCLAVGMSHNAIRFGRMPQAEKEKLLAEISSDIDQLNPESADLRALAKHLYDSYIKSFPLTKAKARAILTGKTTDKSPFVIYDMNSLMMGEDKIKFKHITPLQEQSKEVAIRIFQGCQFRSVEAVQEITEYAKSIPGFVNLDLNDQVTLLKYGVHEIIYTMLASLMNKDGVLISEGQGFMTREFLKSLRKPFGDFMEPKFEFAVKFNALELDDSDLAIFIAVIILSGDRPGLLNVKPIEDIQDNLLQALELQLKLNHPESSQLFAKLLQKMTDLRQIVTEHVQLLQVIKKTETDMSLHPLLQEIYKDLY

Clc1ccc(C(c2ccc(Cl)cc2)C(Cl)Cl)cc1
active: [4] 50.3 µM | [5] 24.6 µM
inactive: [1] | [2] | [3]

CCCCCOC(=O)c1ccccc1C(=O)OCCCCC
inactive: [6] | [2] | [3] | [8]
active: [7] 31.9 µM | [4] 37.6 µM | [5] 5.96 µM

C[C@]12C=CC3=C4CCC(=O)C=C4CC[C@H]3[C@@H]1CC[C@@H]2O
inactive: [1] | [2] | [9] | [10]

Clc1ccc(C(c2ccc(Cl)cc2)C(Cl)(Cl)Cl)cc1
active: [3] 100 µM | [4] 67.5 µM | [5] 2.67 µM
inactive: [1] | [2] | [9] | [10]

CCCCOC(=O)c1ccccc1C(=O)OCc1ccccc1
inactive: [1] | [2] | [3]
active: [4] 9.86 µM | [5] 3.81 µM

CCC[CH2][Sn]([Cl])([CH2]CCC)[CH2]CCC
inactive: [1] | [3] | [9] | [10]
active: [8] 0.0865 µM
